Measured values: article PMC11006913
Where a chain is given by its changes, count along the chain named.

Legend:
Assay in all cases: PBM; 200 nM protein, PBS
Conditions in all cases: dsDNA, one strand shown
HOXB4 [1] = target: HOXB4 (Homo sapiens, UniProt P17483 148-234)
HOXB9 [2] = target: HOXB9 (Homo sapiens, UniProt P17482 171-250, T197M)
HOXA4 [3] = target: HOXA4 (Homo sapiens, UniProt Q00056 201-287, W262R)
HOXC9 [4] = target: HOXC9 (Homo sapiens, UniProt P31274 178-260, K195R)
HOXA7 [5] = target: HOXA7 (Homo sapiens, UniProt P31268 116-202)
HOXB6 [6] = target: HOXB6 (Homo sapiens, UniProt P17509 132-218, K202E)
HOXA4 [7] = target: HOXA4 (Homo sapiens, UniProt Q00056 201-287, R217L)
HOXB9 [8] = target: HOXB9 (Homo sapiens, UniProt P17482 171-250)
HOXB4 [9] = target: HOXB4 (Homo sapiens, UniProt P17483 148-234, V174I)
HOXC9 [10] = target: HOXC9 (Homo sapiens, UniProt P31274 178-260)
HOXC9 [11] = target: HOXC9 (Homo sapiens, UniProt P31274 178-260, R193K)
HOXA4 [12] = target: HOXA4 (Homo sapiens, UniProt Q00056 201-287)
HOXC10 = HOXC10 (Homo sapiens, UniProt Q9NYD6 254-340, K271E)
HOXB9 [13] = target: HOXB9 (Homo sapiens, UniProt P17482 171-250, R186Q)
HOXC9 [14] = target: HOXC9 (Homo sapiens, UniProt P31274 178-260, R222W)
HOXA7 [15] = target: HOXA7 (Homo sapiens, UniProt P31268 116-202, W177C)
HOXA4 [16] = target: HOXA4 (Homo sapiens, UniProt Q00056 201-287, W262F)
HOXB6 [17] = target: HOXB6 (Homo sapiens, UniProt P17509 132-218)
PRRX1 [18] = target: PRRX1 (Homo sapiens, UniProt P54821 80-166, F113S)
ALX3 = ALX3 (Homo sapiens, UniProt O95076 139-225, N203Q)
HESX1 = HESX1 (Homo sapiens, UniProt Q9UBX0 95-180, F115L)
PRRX1 [19] = target: PRRX1 (Homo sapiens, UniProt P54821 80-166)
VENTX [20] = target: T1, VENTX (Homo sapiens, UniProt O95231 78-163, R121Q)
T1 sequence: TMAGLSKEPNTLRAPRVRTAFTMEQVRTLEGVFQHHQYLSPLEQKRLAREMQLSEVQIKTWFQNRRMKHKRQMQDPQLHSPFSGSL

VENTX [21] = target: T2, VENTX (Homo sapiens, UniProt O95231 78-163)
T2 sequence: T1 sequence with Q44R

VENTX [22] = target: T3, VENTX (Homo sapiens, UniProt O95231 78-163, Y115F)
T3 sequence: T1 sequence with Y38F, Q44R

HOXA2 [23] = target: HOXA2 (Homo sapiens, UniProt O43364 129-215, R185T)
NKX2-6 = target: T4, NKX2-6 (Homo sapiens, UniProt A6NCS4 118-204)
T4 sequence: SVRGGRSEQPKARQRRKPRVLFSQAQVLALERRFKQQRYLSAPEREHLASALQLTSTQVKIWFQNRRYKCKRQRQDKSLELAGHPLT

HOXA2 [24] = target: HOXA2 (Homo sapiens, UniProt O43364 129-215, R185K)
VAX1 [25] = target: VAX1 (Homo sapiens, UniProt Q5SQQ9 86-172)
VAX1 [26] = target: VAX1 (Homo sapiens, UniProt Q5SQQ9 86-172, T142I)
HOXA2 [27] = target: HOXA2 (Homo sapiens, UniProt O43364 129-215, Y150S)
HOXA2 [28] = target: HOXA2 (Homo sapiens, UniProt O43364 129-215)
VAX1 [29] = target: VAX1 (Homo sapiens, UniProt Q5SQQ9 86-172, K157R)
VAX1 (Homo sapiens, UniProt Q5SQQ9 86-172, K157R), sequence (Q5SQQ9 86-172 K157R): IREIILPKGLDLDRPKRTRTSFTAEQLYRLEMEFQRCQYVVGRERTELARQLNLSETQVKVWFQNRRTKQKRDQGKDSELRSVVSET

HOXB6 (Homo sapiens, UniProt P17509 132-218, K202E), sequence (P17509 132-218 K202E): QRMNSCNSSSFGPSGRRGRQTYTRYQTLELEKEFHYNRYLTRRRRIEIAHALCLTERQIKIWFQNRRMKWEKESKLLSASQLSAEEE
VAX1 (Homo sapiens, UniProt Q5SQQ9 86-172), sequence (Q5SQQ9 86-172): as the sequence (Q5SQQ9 86-172 K157R) above, with R72K counted along it
HOXA4 (Homo sapiens, UniProt Q00056 201-287, W262R), sequence (Q00056 201-287 W262R): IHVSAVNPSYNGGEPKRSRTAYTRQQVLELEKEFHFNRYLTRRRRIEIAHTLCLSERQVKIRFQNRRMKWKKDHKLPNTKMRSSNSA
HOXA2 (Homo sapiens, UniProt O43364 129-215, R185T), sequence (O43364 129-215 R185T): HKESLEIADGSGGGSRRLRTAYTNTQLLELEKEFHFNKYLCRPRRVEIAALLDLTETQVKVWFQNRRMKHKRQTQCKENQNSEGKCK
HOXA4 (Homo sapiens, UniProt Q00056 201-287), sequence (Q00056 201-287): as the sequence (Q00056 201-287 W262R) above, with R62W counted along it
HOXA2 (Homo sapiens, UniProt O43364 129-215, Y150S), sequence (O43364 129-215 Y150S): as the sequence (O43364 129-215 R185T) above, with Y22S, T57R counted along it
HOXB4 (Homo sapiens, UniProt P17483 148-234, V174I), sequence (P17483 148-234 V174I): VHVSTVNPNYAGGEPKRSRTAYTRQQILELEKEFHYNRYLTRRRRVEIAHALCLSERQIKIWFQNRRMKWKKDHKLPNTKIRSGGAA
HOXB4 (Homo sapiens, UniProt P17483 148-234), sequence (P17483 148-234): as the sequence (P17483 148-234 V174I) above, with I27V counted along it
HOXA2 (Homo sapiens, UniProt O43364 129-215, R185K), sequence (O43364 129-215 R185K): as the sequence (O43364 129-215 R185T) above, with T57K counted along it
HOXA4 (Homo sapiens, UniProt Q00056 201-287, W262F), sequence (Q00056 201-287 W262F): as the sequence (Q00056 201-287 W262R) above, with R62F counted along it
HOXA4 (Homo sapiens, UniProt Q00056 201-287, R217L), sequence (Q00056 201-287 R217L): as the sequence (Q00056 201-287 W262R) above, with R17L, R62W counted along it
HOXA2 (Homo sapiens, UniProt O43364 129-215), sequence (O43364 129-215): as the sequence (O43364 129-215 R185T) above, with T57R counted along it
VAX1 (Homo sapiens, UniProt Q5SQQ9 86-172, T142I), sequence (Q5SQQ9 86-172 T142I): as the sequence (Q5SQQ9 86-172 K157R) above, with T57I, R72K counted along it
HOXB6 (Homo sapiens, UniProt P17509 132-218), sequence (P17509 132-218): as the sequence (P17509 132-218 K202E) above, with E71K counted along it
HOXC10, sequence (Q9NYD6 254-340 K271E): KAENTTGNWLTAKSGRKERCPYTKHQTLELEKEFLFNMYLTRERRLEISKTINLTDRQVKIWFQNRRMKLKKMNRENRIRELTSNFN
HOXB9 (Homo sapiens, UniProt P17482 171-250, T197M), sequence (P17482 171-250 T197M): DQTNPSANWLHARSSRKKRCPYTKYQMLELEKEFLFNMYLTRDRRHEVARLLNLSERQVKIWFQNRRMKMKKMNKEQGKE
HOXA7 (Homo sapiens, UniProt P31268 116-202), sequence (P31268 116-202): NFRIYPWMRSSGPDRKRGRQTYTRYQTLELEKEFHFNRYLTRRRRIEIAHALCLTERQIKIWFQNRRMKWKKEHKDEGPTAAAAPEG
PRRX1 (Homo sapiens, UniProt P54821 80-166, F113S), sequence (P54821 80-166 F113S): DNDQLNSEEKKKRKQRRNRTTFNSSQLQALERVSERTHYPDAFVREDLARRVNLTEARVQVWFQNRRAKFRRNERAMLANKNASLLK
PRRX1 (Homo sapiens, UniProt P54821 80-166), sequence (P54821 80-166): as the sequence (P54821 80-166 F113S) above, with S34F counted along it
HOXA7 (Homo sapiens, UniProt P31268 116-202, W177C), sequence (P31268 116-202 W177C): as the sequence (P31268 116-202) above, with W62C counted along it
HOXC9 (Homo sapiens, UniProt P31274 178-260, R222W), sequence (P31274 178-260 R222W): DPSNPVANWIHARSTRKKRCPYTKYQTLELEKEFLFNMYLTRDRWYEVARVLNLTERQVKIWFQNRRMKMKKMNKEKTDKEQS
ALX3, sequence (O95076 139-225 N203Q): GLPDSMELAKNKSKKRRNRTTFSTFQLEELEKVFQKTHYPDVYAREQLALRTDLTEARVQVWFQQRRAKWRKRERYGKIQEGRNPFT
HOXB9 (Homo sapiens, UniProt P17482 171-250), sequence (P17482 171-250): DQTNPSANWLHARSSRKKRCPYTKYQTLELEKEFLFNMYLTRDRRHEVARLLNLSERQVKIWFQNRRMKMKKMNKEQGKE
HOXC9 (Homo sapiens, UniProt P31274 178-260, K195R), sequence (P31274 178-260 K195R): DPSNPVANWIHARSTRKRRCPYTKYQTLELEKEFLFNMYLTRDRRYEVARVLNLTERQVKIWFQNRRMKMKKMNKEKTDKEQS
HOXB9 (Homo sapiens, UniProt P17482 171-250, R186Q), sequence (P17482 171-250 R186Q): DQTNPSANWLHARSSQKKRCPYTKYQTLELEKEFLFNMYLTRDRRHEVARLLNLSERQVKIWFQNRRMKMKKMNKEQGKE
HESX1, sequence (Q9UBX0 95-180 F115L): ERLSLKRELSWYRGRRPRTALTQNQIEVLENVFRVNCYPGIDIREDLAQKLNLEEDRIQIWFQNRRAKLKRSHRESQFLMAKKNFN
HOXC9 (Homo sapiens, UniProt P31274 178-260, R193K), sequence (P31274 178-260 R193K): as the sequence (P31274 178-260 R222W) above, with R16K, W45R counted along it
HOXC9 (Homo sapiens, UniProt P31274 178-260), sequence (P31274 178-260): as the sequence (P31274 178-260 R222W) above, with W45R counted along it

## ACCATTAA
HOXB4 [1]
  binding signal: 13.1 upbm affinity estimate (log intensity, higher = more binding, comparable within an allelic series)
HOXB9 [2]
  binding signal: 10.1 upbm affinity estimate (log intensity, higher = more binding, comparable within an allelic series)
HOXA4 [3]
  binding signal: 10.6 upbm affinity estimate (log intensity, higher = more binding, comparable within an allelic series)
HOXC9 [4]
  binding signal: 12.7 upbm affinity estimate (log intensity, higher = more binding, comparable within an allelic series)
HOXA7 [5]
  binding signal: 11.7 upbm affinity estimate (log intensity, higher = more binding, comparable within an allelic series)
HOXB6 [6]
  binding signal: 10.1 upbm affinity estimate (log intensity, higher = more binding, comparable within an allelic series)
HOXA4 [7]
  binding signal: 12 upbm affinity estimate (log intensity, higher = more binding, comparable within an allelic series)
HOXB9 [8]
  binding signal: 11.8 upbm affinity estimate (log intensity, higher = more binding, comparable within an allelic series)
HOXB4 [9]
  binding signal: 13.7 upbm affinity estimate (log intensity, higher = more binding, comparable within an allelic series)
HOXC9 [10]
  binding signal: 12.7 upbm affinity estimate (log intensity, higher = more binding, comparable within an allelic series)
HOXC9 [11]
  binding signal: 12.6 upbm affinity estimate (log intensity, higher = more binding, comparable within an allelic series)
HOXA4 [12]
  binding signal: 14 upbm affinity estimate (log intensity, higher = more binding, comparable within an allelic series)
HOXC10
  binding signal: 11.9 upbm affinity estimate (log intensity, higher = more binding, comparable within an allelic series)
HOXB9 [13]
  binding signal: 11.6 upbm affinity estimate (log intensity, higher = more binding, comparable within an allelic series)
HOXC9 [14]
  binding signal: 10.9 upbm affinity estimate (log intensity, higher = more binding, comparable within an allelic series)
HOXA7 [15]
  binding signal: 8.92 upbm affinity estimate (log intensity, higher = more binding, comparable within an allelic series)
HOXA4 [16]
  binding signal: 11.4 upbm affinity estimate (log intensity, higher = more binding, comparable within an allelic series)
HOXB6 [17]
  binding signal: 12 upbm affinity estimate (log intensity, higher = more binding, comparable within an allelic series)

## ATTATTAA
HOXB4 [1]
  binding signal: 12.9 upbm affinity estimate (log intensity, higher = more binding, comparable within an allelic series)
HOXB9 [2]
  binding signal: 10 upbm affinity estimate (log intensity, higher = more binding, comparable within an allelic series)
PRRX1 [18]
  binding signal: 11 upbm affinity estimate (log intensity, higher = more binding, comparable within an allelic series)
HOXB6 [6]
  binding signal: 10.1 upbm affinity estimate (log intensity, higher = more binding, comparable within an allelic series)
HOXB4 [9]
  binding signal: 13.6 upbm affinity estimate (log intensity, higher = more binding, comparable within an allelic series)
ALX3
  binding signal: 8.56 upbm affinity estimate (log intensity, higher = more binding, comparable within an allelic series)
HESX1
  binding signal: 7.79 upbm affinity estimate (log intensity, higher = more binding, comparable within an allelic series)
PRRX1 [19]
  binding signal: 13.2 upbm affinity estimate (log intensity, higher = more binding, comparable within an allelic series)

## CTAATGAC
HOXB4 [1]
  binding signal: 13.2 upbm affinity estimate (log intensity, higher = more binding, comparable within an allelic series)
VENTX [20]
  binding signal: 11.9 upbm affinity estimate (log intensity, higher = more binding, comparable within an allelic series)
HOXA4 [3]
  binding signal: 10.6 upbm affinity estimate (log intensity, higher = more binding, comparable within an allelic series)
VENTX [21]
  binding signal: 12.5 upbm affinity estimate (log intensity, higher = more binding, comparable within an allelic series)
VENTX [22]
  binding signal: 11.9 upbm affinity estimate (log intensity, higher = more binding, comparable within an allelic series)
HOXA2 [23]
  binding signal: 13.1 upbm affinity estimate (log intensity, higher = more binding, comparable within an allelic series)
HOXA4 [7]
  binding signal: 12.1 upbm affinity estimate (log intensity, higher = more binding, comparable within an allelic series)
HOXB4 [9]
  binding signal: 13.9 upbm affinity estimate (log intensity, higher = more binding, comparable within an allelic series)
NKX2-6
  binding signal: 11.7 upbm affinity estimate (log intensity, higher = more binding, comparable within an allelic series)
HOXA2 [24]
  binding signal: 13.7 upbm affinity estimate (log intensity, higher = more binding, comparable within an allelic series)
HOXA4 [12]
  binding signal: 13.9 upbm affinity estimate (log intensity, higher = more binding, comparable within an allelic series)
VAX1 [25]
  binding signal: 13.3 upbm affinity estimate (log intensity, higher = more binding, comparable within an allelic series)
VAX1 [26]
  binding signal: 13.2 upbm affinity estimate (log intensity, higher = more binding, comparable within an allelic series)
HOXA2 [27]
  binding signal: 10.9 upbm affinity estimate (log intensity, higher = more binding, comparable within an allelic series)
HOXA4 [16]
  binding signal: 12 upbm affinity estimate (log intensity, higher = more binding, comparable within an allelic series)
HOXA2 [28]
  binding signal: 12.9 upbm affinity estimate (log intensity, higher = more binding, comparable within an allelic series)
VAX1 [29]
  binding signal: 13.2 upbm affinity estimate (log intensity, higher = more binding, comparable within an allelic series)

## GTTAATGA
HOXB4 [1]
  binding signal: 13.3 upbm affinity estimate (log intensity, higher = more binding, comparable within an allelic series)
VENTX [20]
  binding signal: 11.9 upbm affinity estimate (log intensity, higher = more binding, comparable within an allelic series)
HOXA4 [3]
  binding signal: 10.7 upbm affinity estimate (log intensity, higher = more binding, comparable within an allelic series)
VENTX [21]
  binding signal: 12.6 upbm affinity estimate (log intensity, higher = more binding, comparable within an allelic series)
HOXA7 [5]
  binding signal: 11.3 upbm affinity estimate (log intensity, higher = more binding, comparable within an allelic series)
VENTX [22]
  binding signal: 11.9 upbm affinity estimate (log intensity, higher = more binding, comparable within an allelic series)
HOXB6 [6]
  binding signal: 9.94 upbm affinity estimate (log intensity, higher = more binding, comparable within an allelic series)
HOXA2 [23]
  binding signal: 13.1 upbm affinity estimate (log intensity, higher = more binding, comparable within an allelic series)
HOXA4 [7]
  binding signal: 12.7 upbm affinity estimate (log intensity, higher = more binding, comparable within an allelic series)
HOXB4 [9]
  binding signal: 14 upbm affinity estimate (log intensity, higher = more binding, comparable within an allelic series)
HOXA2 [24]
  binding signal: 13.5 upbm affinity estimate (log intensity, higher = more binding, comparable within an allelic series)
HOXA4 [12]
  binding signal: 14.1 upbm affinity estimate (log intensity, higher = more binding, comparable within an allelic series)
HOXC10
  binding signal: 11.9 upbm affinity estimate (log intensity, higher = more binding, comparable within an allelic series)
VAX1 [25]
  binding signal: 13.5 upbm affinity estimate (log intensity, higher = more binding, comparable within an allelic series)
VAX1 [26]
  binding signal: 13.4 upbm affinity estimate (log intensity, higher = more binding, comparable within an allelic series)
HOXA2 [27]
  binding signal: 10.9 upbm affinity estimate (log intensity, higher = more binding, comparable within an allelic series)
HOXA7 [15]
  binding signal: 8.79 upbm affinity estimate (log intensity, higher = more binding, comparable within an allelic series)
HOXA4 [16]
  binding signal: 12.3 upbm affinity estimate (log intensity, higher = more binding, comparable within an allelic series)
HOXA2 [28]
  binding signal: 12.8 upbm affinity estimate (log intensity, higher = more binding, comparable within an allelic series)
VAX1 [29]
  binding signal: 13.3 upbm affinity estimate (log intensity, higher = more binding, comparable within an allelic series)
HOXB6 [17]
  binding signal: 11.8 upbm affinity estimate (log intensity, higher = more binding, comparable within an allelic series)

## CCTCATTA
HOXB4 [1]
  binding signal: 13.1 upbm affinity estimate (log intensity, higher = more binding, comparable within an allelic series)
VENTX [20]
  binding signal: 11.6 upbm affinity estimate (log intensity, higher = more binding, comparable within an allelic series)
HOXA4 [3]
  binding signal: 10.5 upbm affinity estimate (log intensity, higher = more binding, comparable within an allelic series)
VENTX [21]
  binding signal: 12.5 upbm affinity estimate (log intensity, higher = more binding, comparable within an allelic series)
PRRX1 [18]
  binding signal: 10.7 upbm affinity estimate (log intensity, higher = more binding, comparable within an allelic series)
VENTX [22]
  binding signal: 11.8 upbm affinity estimate (log intensity, higher = more binding, comparable within an allelic series)
HOXA2 [23]
  binding signal: 13.1 upbm affinity estimate (log intensity, higher = more binding, comparable within an allelic series)
HOXA4 [7]
  binding signal: 12.1 upbm affinity estimate (log intensity, higher = more binding, comparable within an allelic series)
HOXB4 [9]
  binding signal: 13.7 upbm affinity estimate (log intensity, higher = more binding, comparable within an allelic series)
HOXA2 [24]
  binding signal: 13.4 upbm affinity estimate (log intensity, higher = more binding, comparable within an allelic series)
HOXA4 [12]
  binding signal: 13.8 upbm affinity estimate (log intensity, higher = more binding, comparable within an allelic series)
VAX1 [25]
  binding signal: 13.6 upbm affinity estimate (log intensity, higher = more binding, comparable within an allelic series)
VAX1 [26]
  binding signal: 13.3 upbm affinity estimate (log intensity, higher = more binding, comparable within an allelic series)
HOXA2 [27]
  binding signal: 10.7 upbm affinity estimate (log intensity, higher = more binding, comparable within an allelic series)
HOXA4 [16]
  binding signal: 11.5 upbm affinity estimate (log intensity, higher = more binding, comparable within an allelic series)
PRRX1 [19]
  binding signal: 13.2 upbm affinity estimate (log intensity, higher = more binding, comparable within an allelic series)
HOXA2 [28]
  binding signal: 12.8 upbm affinity estimate (log intensity, higher = more binding, comparable within an allelic series)
VAX1 [29]
  binding signal: 13.4 upbm affinity estimate (log intensity, higher = more binding, comparable within an allelic series)
